We go through 18 molecules from PubChem BioAssay (NCATS).

Several values for one entry are separate records, joined by “and”; a condition that tells them apart may be missing. Identical values can stand only once. Records with an inconclusive call do not appear. Activity calls are given as the source filed them. Unless noted, the call rests on the fitted dose curve; in most records, active means well fitted curve in the direction sought with a large enough effect; inconclusive means small, poorly fitted or top-dose-only effect, or another doubt; inactive means no such curve, though single readings can be large; an effect the other way counts as inactive or inconclusive.

For test [1], the target named is Catechol O-methyltransferase (Homo sapiens) (UniProt P21964). Kind of test: Confirmatory Screen for Target Class Profiling of Small Molecule Inhibitors of Methyltransferases (AID 1745852; calls by dose curve; further: potency means the concentration at half of the fitted maximal effect; on activity change, negative = inhibition: on the % scale 0 is the no-effect control and ±100 the full control effect). The conditions noted are these: MTase-Glo luminescence, SAH detection, recombinant enzyme; measured here: COMT max response; stronger effect = lower value.
Catechol O-methyltransferase (Homo sapiens), sequence (P21964 whole entry, looked up): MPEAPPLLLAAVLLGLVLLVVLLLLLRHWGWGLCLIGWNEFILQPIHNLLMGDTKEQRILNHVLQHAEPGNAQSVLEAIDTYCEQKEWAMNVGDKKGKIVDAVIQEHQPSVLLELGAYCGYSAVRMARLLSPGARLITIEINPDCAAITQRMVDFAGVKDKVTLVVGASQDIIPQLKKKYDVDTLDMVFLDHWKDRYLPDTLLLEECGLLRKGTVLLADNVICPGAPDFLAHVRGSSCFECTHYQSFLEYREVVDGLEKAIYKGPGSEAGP
Test [2] has as its target Guanidinoacetate N-methyltransferase (Homo sapiens) (UniProt Q14353). Described as above. The settings on record: MTase-Glo luminescence, SAH detection, recombinant enzyme; activity change, negative = inhibition: at 57.3 µM (top of the series).
In test [3] the target is Nicotinamide N-methyltransferase (Homo sapiens) (UniProt P40261). Described as above. The settings on record: MTase-Glo luminescence, SAH detection, recombinant enzyme; measured here: NNMT max response; stronger effect = lower value.
Nicotinamide N-methyltransferase (Homo sapiens), sequence (P40261 whole entry, looked up): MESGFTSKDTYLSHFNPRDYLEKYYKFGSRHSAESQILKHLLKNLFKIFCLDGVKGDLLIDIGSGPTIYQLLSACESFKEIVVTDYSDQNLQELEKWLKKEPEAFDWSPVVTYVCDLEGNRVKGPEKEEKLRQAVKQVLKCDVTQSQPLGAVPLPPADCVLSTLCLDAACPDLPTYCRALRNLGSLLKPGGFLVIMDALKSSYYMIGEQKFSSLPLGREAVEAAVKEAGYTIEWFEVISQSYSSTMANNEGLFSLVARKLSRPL
The target of test [4] is Phenylethanolamine N-methyltransferase (Homo sapiens) (UniProt P11086). Described as above. The conditions noted are these: MTase-Glo luminescence, SAH detection, recombinant enzyme; measured here: PNMT max response; stronger effect = lower value.
Phenylethanolamine N-methyltransferase (Homo sapiens), sequence (P11086 whole entry, looked up): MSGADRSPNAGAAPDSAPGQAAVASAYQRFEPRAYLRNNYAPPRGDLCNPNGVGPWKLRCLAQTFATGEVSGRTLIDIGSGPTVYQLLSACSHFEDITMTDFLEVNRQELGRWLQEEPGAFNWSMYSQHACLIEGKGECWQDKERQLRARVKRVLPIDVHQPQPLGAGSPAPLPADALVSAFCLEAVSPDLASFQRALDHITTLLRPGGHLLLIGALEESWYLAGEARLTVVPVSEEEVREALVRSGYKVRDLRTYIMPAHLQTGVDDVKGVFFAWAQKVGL
Test [5] in a line: Viability counterscreen for antagonist of constitutive androstane receptor (CAR) against the NCATS DSHEA and TCM libraries (AID 1794837).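 Further: compound exposure lasted 24 h before viability reading; 0% is about no effect.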 The conditions noted are these: CAR reporter cell line viability counterscreen, qHTS; series mostly up to 40 µM. In a few lines: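 Counterscreen performed in a 1536-well qHTS format using HepG2-CYP2B6-hCAR cells; samples titrated in the presence of 48 uM CITCO, with viability measured fluorometrically (405/540 nm) after 24 h.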

Test [6] in a line: Viability counterscreen for agonist of constitutive androstane receptor (CAR) against the NCATS DSHEA and TCM libraries (AID 1794838). Further: 0% is about no effect. The conditions noted are these: HepG2 cell viability counterscreen, CAR agonist assay, co-treated with 0.75 µM CAR antagonist; series mostly up to 40 µM. In a few lines: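 Multiplexed counterscreen: after 24 h compound exposure with 0.75 uM PK11195, HepG2-CYP2B6-hCAR viability was quantified fluorimetrically (CellTiter-Fluor, 405/540 nm) prior to the ONE-Glo luciferase read.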
In general terms: Counterscreens check selectivity or assay interference.

The target of test [7] is Nuclear receptor subfamily 1 group I member 3 (Homo sapiens) (UniProt Q14994). Kind of test: Primary qHTS for agonist of constitutive androstane receptor (CAR) against the NCATS DSHEA and TCM libraries (AID 1794839).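 Further: HepG2 cells expressing human CAR with a CYP2B6 reporter plus PK11195 antagonist; luciferase reporter luminescence read with ONE-Glo; 0% is about no effect.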 The settings on record: CAR agonist reporter cells, qHTS luminescence, CAR antagonist co-added at 0.75 µM; series mostly up to 40 µM. In a few lines: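 Concentration–response screen in HepG2-CYP2B6-hCAR cells under 0.75 µM PK11195; 24 h exposure; luminescent reporter signal with multiplexed fluorescent viability.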
Nuclear receptor subfamily 1 group I member 3 (Homo sapiens), sequence (Q14994 whole entry, looked up): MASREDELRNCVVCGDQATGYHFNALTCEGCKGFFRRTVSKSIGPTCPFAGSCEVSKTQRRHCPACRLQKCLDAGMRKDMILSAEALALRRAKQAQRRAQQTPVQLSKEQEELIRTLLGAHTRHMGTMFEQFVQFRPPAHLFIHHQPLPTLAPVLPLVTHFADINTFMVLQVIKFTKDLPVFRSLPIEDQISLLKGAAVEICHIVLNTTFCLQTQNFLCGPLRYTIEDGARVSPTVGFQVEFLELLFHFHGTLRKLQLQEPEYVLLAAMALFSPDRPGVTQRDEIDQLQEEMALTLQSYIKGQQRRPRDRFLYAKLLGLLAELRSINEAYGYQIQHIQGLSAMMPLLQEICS
(qHTS replaces the single test concentration by a dilution series.)

A short description of test [8]: HepG2 viability counterscreen (readout 2: ATP content) against the NCATS DSHEA and TCM libraries (AID 1794840).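 Further: HepG2 cells exposed to substances for about 24 h; 0% is about no effect.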 The settings on record: ATP content luminescence; series mostly up to 27.3 µM. In a few lines:
(§1)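 After HepG2 cells attach for ~4 h, substances are added and incubated ~24 h at 37C, 5% CO2. GF-AFC fluorescence then CellTiter-Glo luminescence give protease and ATP readouts.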

Test [9] in a line: HepG2 viability counterscreen (readout 1: protease activity) against the NCATS DSHEA and TCM libraries (AID 1794841).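 Further: cells exposed to compounds for about 24 h before the protease read; 0% is about no effect.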 The conditions noted are these: qHTS concentration series; series mostly up to 27.3 µM. The essentials: as §1
Test [10] concerns the target Rap guanine nucleotide exchange factor 3 (Homo sapiens) (UniProt O95398). As to the kind of experiment: Confirmatory qHTS for agonist of cAMP-regulated guanine nucleotide exchange factor 3 (EPAC1) (AID 1645881).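 Further: EPAC1 catalysed release of BODIPY-GDP from Rap1B seen as fluorescence loss; 100% = effect of cAMP agonist control; nearly all actives have a fitted effect of over 75% in size.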 The conditions noted are these: EPAC1 Rap1B BODIPY-GDP exchange fluorescence; series mostly up to 154 µM.
Test [11] concerns the target Rap guanine nucleotide exchange factor 4 (Homo sapiens) (UniProt Q8WZA2). Kind of test: Confirmatory qHTS for agonist of cAMP-regulated guanine nucleotide exchange factor 4 (EPAC2) (AID 1645884).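 Further: nucleotide exchange releases bodipy-GDP from Rap1 and this lowers its fluorescence; on the % scale 0 is the no-effect control and ±100 the full control effect; nearly all actives have a fitted effect of over 65% in size.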 The settings on record: EPAC2 GEF activity, Rap1B-BODIPY-GDP fluorescence; series mostly up to 154 µM.
Test [12] can be described thus: NCATS anti-infectives library activity on HEK293 viability as a counter-qHTS vs the C. elegans viability qHTS (AID 1745854). Further: on the % scale 0 is the no-effect control and ±100 the full control effect. The settings on record: HEK293 viability counter-screen; series mostly up to 41.8 µM. The essentials: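 CellTiter-Glo luminescence, read on a CCD imager, scored viability of HEK293 cells after 24 hr compound exposure at 37C. Library tested in several concentrations, 1:5 steps, up to 41.7 uM; digitonin served as control.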

The target in test [13] is Rap guanine nucleotide exchange factor 4 (Homo sapiens) (UniProt Q8WZA2). As to the kind of experiment: Confirmatory qHTS for antagonist of cAMP-regulated guanine nucleotide exchange factor 4 (EPAC2) (AID 1645885). Further: potency means the concentration at half of the fitted maximal effect; nearly all actives have a fitted effect of over 25% in size. The conditions noted are these: EPAC2 Rap1B-BODIPY-GDP exchange fluorescence, biochemical; series mostly up to 114 µM.
Rap guanine nucleotide exchange factor 4 (Homo sapiens), sequence (Q8WZA2 whole entry, looked up): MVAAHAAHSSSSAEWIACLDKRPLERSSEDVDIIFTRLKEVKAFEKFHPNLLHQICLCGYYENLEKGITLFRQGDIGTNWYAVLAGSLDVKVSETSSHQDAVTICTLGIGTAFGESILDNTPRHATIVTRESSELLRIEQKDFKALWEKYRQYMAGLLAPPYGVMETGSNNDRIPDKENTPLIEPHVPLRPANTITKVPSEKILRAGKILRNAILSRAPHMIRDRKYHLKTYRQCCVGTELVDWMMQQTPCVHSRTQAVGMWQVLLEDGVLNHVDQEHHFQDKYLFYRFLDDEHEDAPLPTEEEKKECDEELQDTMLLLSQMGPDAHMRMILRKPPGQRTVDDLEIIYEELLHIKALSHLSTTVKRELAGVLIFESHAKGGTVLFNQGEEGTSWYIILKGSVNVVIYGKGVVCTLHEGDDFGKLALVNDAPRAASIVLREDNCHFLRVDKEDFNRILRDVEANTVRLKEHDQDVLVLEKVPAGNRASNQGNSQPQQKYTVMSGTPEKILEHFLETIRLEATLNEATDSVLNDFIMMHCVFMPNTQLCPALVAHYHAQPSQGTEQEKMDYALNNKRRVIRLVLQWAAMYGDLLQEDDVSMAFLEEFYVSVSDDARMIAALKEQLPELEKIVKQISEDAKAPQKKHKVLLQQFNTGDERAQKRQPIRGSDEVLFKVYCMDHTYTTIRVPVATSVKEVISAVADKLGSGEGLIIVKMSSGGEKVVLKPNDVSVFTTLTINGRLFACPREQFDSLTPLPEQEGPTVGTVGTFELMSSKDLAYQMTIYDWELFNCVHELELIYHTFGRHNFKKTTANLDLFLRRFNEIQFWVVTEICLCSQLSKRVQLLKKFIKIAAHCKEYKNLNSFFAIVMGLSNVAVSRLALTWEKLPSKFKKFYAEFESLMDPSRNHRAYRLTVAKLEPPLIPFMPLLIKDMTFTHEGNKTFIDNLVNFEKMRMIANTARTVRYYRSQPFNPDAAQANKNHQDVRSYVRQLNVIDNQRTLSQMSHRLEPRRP

Rap guanine nucleotide exchange factor 3 (Homo sapiens), sequence (O95398 whole entry, looked up): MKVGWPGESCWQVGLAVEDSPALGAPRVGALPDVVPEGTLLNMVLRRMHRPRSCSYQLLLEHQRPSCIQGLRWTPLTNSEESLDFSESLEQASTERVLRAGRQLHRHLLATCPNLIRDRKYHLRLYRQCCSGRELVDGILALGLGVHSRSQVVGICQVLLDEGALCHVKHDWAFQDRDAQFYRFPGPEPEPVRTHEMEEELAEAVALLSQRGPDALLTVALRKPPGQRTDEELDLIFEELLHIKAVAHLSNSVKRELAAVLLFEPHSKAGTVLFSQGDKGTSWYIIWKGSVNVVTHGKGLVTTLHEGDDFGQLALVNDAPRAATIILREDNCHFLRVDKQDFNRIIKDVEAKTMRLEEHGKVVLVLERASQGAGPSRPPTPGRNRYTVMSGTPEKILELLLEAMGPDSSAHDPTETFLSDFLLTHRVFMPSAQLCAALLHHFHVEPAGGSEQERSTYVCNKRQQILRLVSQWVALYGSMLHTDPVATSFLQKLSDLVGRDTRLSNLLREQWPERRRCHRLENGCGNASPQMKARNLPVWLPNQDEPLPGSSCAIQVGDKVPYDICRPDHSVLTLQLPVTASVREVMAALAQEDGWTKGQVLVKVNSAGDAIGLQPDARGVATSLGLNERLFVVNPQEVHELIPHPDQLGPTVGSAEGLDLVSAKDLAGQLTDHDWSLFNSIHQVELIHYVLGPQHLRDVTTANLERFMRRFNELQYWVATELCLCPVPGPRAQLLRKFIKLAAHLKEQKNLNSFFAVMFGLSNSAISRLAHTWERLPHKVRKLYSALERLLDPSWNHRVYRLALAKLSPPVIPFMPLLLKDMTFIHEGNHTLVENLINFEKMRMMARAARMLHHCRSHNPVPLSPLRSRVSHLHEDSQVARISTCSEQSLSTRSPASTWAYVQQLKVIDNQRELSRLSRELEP

For `O=[N+]([O-])c1ccc(CNc2nc(NCc3cccc(C(F)(F)F)c3)nc3nc[nH]c23)cc1`, the activity in test [1] is -6.92% and 9.66%; in test [3], -49.3% and -10.9%; in test [4], -13.5% and 7.65%. Further, the activity change, negative = inhibition in test [2] is -3.71% and 5.72%.

Regarding `O=C(O)c1cc(O)c(O)c(O)c1`, the outcome in [5], in test [6], in [7], in [8] and in test [9] was “inactive” in each case.

Take `COc1ccc(/C=C2\COc3ccc(C)cc3C2=O)cc1O`: the values for the activity in [1], in test [3] and in [4] were 3.43%, -20.1% and 4.48%, respectively. The activity change, negative = inhibition in test [2] is -4.7%.

For `COC1=C(OC)C(=O)c2ccccc2C1=O`, the activity in test [1] is -44.1%; in test [3], -23.6%; in [4], -70.6%. The Potency in test [2] was 19.3 µM (active).

As to `Oc1cc2c(cc1O)CN(C(=S)NCCc1ccc(Cl)cc1)CCC2`, the Potency result in test [10] and in [11] was “inactive” throughout. Further, the activity was 160% in test [1], -17.6% in [3] and 0.243% in [4]. Moreover, in [2], the activity change, negative = inhibition came out at 2.52%.

For `Fc1ccc(C(OCCCc2cnc[nH]2)c2ccc(F)cc2)cc1`, the activity in test [1] was 0.59%; in test [3] it was -23.2%; in test [4], -0.346%. For the same molecule, the activity change, negative = inhibition in test [2] is 7.35%.

In the case of `CC(C)(C)c1ccc(S(=O)(=O)/C=C/C#N)cc1`, the activity in test [1] is 0.864%; in test [3], -4.25%; in test [4], 5.53%. Besides, the activity change, negative = inhibition in test [2] is -1.56%.

Take `CC(C)(C=O)Cc1cc(C(C)(C)C)c(O)c(C(C)(C)C)c1`: the activity is 2.63% in test [1], -8.99% in [3] and -4.11% in test [4]. For the same molecule, in test [2], the activity change, negative = inhibition was 1.77%.

Turning to `O=C(O)CC[C@@H](C(=O)O)N1C(=O)c2ccccc2C1=O`, the activity in test [1] is -23.9%; in test [3] it was -12.9%; in [4], -4.01%. Moreover, the activity change, negative = inhibition in [2] is -2.85%.

For the molecule `Oc1ccc(C2CNCc3sccc32)cc1O` (stereo unspecified), the activity is 133% in test [1], -8.32% in test [3] and 0.43% in test [4]. For the same molecule, in test [2], the activity change, negative = inhibition came out at 1.13%.

Regarding `COc1ccccc1CNCCCCCCNCCCCCCCCNCCCCCCNCc1ccccc1OC`, the activity was 5.14% in test [1], -17.7% in test [3] and 2.9% in test [4]. In test [2], the Potency was 0.153 µM (active).

Consider `Cc1ccc(O)c(N=Nc2ccccc2)n1`, for which the Potency entry in [10] and in [11] was “inactive” throughout.

Consider `N=c1ccn2c(n1)O[C@H]1[C@H](O)[C@@H](CO)O[C@H]12`, for which the outcome in [12] is “inactive”.

With `O=Nc1ccc2oc(=O)ccc2c1`, the activity in test [1] was 0.573%; in [3], -0.856%; in [4] it was 5.38%. Further, the activity change, negative = inhibition in [2] came out at 3.53%.

In the case of `O=C(c1cc(O)c(O)c([N+](=O)[O-])c1)c1ccccc1F`, the activity in test [1] is -103%; in [3], -15.6%; in test [4], -23.2%. Also, in test [2], the activity change, negative = inhibition was -5.06%.

Take `C#CCN1C(C)=C(C(=O)OC)C(c2cccc([N+](=O)[O-])c2)C(C(=O)OCC)=C1C` (stereo unspecified): the Potency result in test [10] and in test [11] was “inactive” each time. Moreover, the Potency in test [13] is 6.98 µM (active).

Take `CNc1ncnc2c1ncn2[C@@H]1O[C@H](CO)[C@@H](O)[C@H]1O`: the outcome in test [12] was “inactive”.

With `OCC1O[C@H]([S-])[C@H](O)[C@@H](O)[C@@H]1O.[Au+]` (stereo partly specified), the activity was -38.3% in test [1], -21.4% in test [3] and -1.84% in test [4]. For the same molecule, in test [2], the Potency was 4.85 µM (active).
